{
  "source": "PubChem BioAssay AID1117313",
  "about": "(National Center for Advancing Translational Sciences (NCATS), 2015)",
  "note": "Active and inactive are the calls of the source. Calls follow the shape of the full dose curve.",
  "data": [
    {"details": "Ebola virus entry reporter assay, ratio channel", "values": [
      {"compound": "CCCNCC(O)COc1ccccc1C(=O)CCc1ccccc1", "note": "(centres undefined)", "AC50": "8630 nM (active)"},
      {"compound": "C[C@]12CC[C@@H]3c4ccc(O)cc4C[C@@H](CCCCCCCCCS(=O)CCCC(F)(F)C(F)(F)F)[C@H]3[C@@H]1CC[C@@H]2O", "note": "(some centres undefined)", "outcome": "inactive"},
      {"compound": "CC[C@H]1OC(=O)[C@H](C)[C@@H](O[C@H]2C[C@@](C)(OC)[C@@H](O)[C@H](C)O2)[C@H](C)[C@@H](O[C@@H]2O[C@H](C)C[C@H](N(C)C)[C@@H]2O)[C@](C)(O)C[C@@H](C)CN(C)[C@H](C)[C@@H](O)[C@]1(C)O", "AC50": "3060 nM (active)"},
      {"compound": "COC(=O)Nc1nc2ccc(C(=O)c3ccccc3)cc2[nH]1", "AC50": "3430 nM (active)"},
      {"compound": "CC[C@]1(O)C[C@H]2CN(CCc3c([nH]c4ccccc34)[C@@](C(=O)OC)(c3cc4c(cc3OC)N(C=O)[C@H]3[C@@](O)(C(=O)OC)[C@H](OC(C)=O)[C@]5(CC)C=CCN6CC[C@]43[C@@H]65)C2)C1", "AC50": "137 nM (active)"},
      {"compound": "Cc1nnc(C(C)C)n1C1C[C@H]2CC[C@@H](C1)N2CC[C@H](NC(=O)C1CCC(F)(F)CC1)c1ccccc1", "note": "(some centres undefined)", "outcome": "inactive"},
      {"compound": "CN1CCC[C@@H]1CCO[C@](C)(c1ccccc1)c1ccc(Cl)cc1", "AC50": "1530 nM (active)"},
      {"compound": "CO[C@H]1C[C@@H]2CC[C@@H](C)[C@@](O)(O2)C(=O)C(=O)N2CCCC[C@@H]2C(=O)O[C@H]([C@H](C)C[C@@H]2CC[C@H](OCCO)[C@H](OC)C2)CC(=O)[C@H](C)C=C(C)[C@@H](O)[C@@H](OC)C(=O)[C@H](C)C[C@H](C)C=CC=CC=C1C", "outcome": "inactive"},
      {"compound": "CN1[C@@H]2CC[C@H]1CC(OC(c1ccccc1)c1ccccc1)C2", "note": "(some centres undefined)", "AC50": "3850 nM (active)"},
      {"compound": "COC1=CC(=O)C[C@@H](C)[C@]12Oc1c(Cl)c(OC)cc(OC)c1C2=O", "outcome": "inactive"},
      {"compound": "CN(C)CCCN1c2ccccc2CCc2ccc(Cl)cc21", "AC50": "5440 nM (active)"},
      {"compound": "CC[C@H]1OC(=O)[C@H](C)[C@@H](O[C@H]2C[C@@](C)(OC)[C@@H](O)[C@H](C)O2)C(C)[C@@H](O[C@@H]2O[C@H](C)C[C@H](N(C)C)[C@@H]2O)[C@](C)(OC)C[C@@H](C)C(=O)[C@H](C)[C@@H](O)[C@]1(C)O", "note": "(some centres undefined)", "AC50": "4850 nM (active)"},
      {"compound": "C[C@@H]1O[C@@H](O[C@H]2CC[C@@]3(C)[C@H](CC[C@@H]4[C@H]3C[C@@H](O)[C@]3(C)[C@@H](C5=CC(=O)OC5)CC[C@]43O)C2)C[C@H](O)[C@@H]1O[C@H]1C[C@H](O)[C@H](O[C@H]2C[C@H](O)[C@@H](O)[C@@H](C)O2)[C@H](C)O1", "note": "(stereo in doubt)", "AC50": "1400 nM (active)"},
      {"compound": "CCCSc1ccc2nc(NC(=O)OC)[nH]c2c1", "AC50": "4320 nM (active)"},
      {"compound": "CC[C@]1(O)C[C@@H]2CN(CCc3c([nH]c4ccccc34)[C@@](C(=O)OC)(c3cc4c(cc3OC)N(C)[C@H]3[C@@](O)(C(=O)OC)[C@H](OC(C)=O)[C@]5(CC)C=CCN6CC[C@]43[C@@H]65)C2)C1", "AC50": "122 nM (active)"},
      {"compound": "CO[C@H]1C[C@@H]2CC[C@@H](C)[C@@](O)(O2)C(=O)C(=O)N2CCCC[C@@H]2C(=O)O[C@H]([C@@H](C)C[C@@H]2CC[C@H](O)[C@H](OC)C2)CC(=O)[C@H](C)C=C(C)[C@@H](O)[C@@H](OC)C(=O)[C@H](C)C[C@H](C)C=CC=CC=C1C", "outcome": "inactive"},
      {"compound": "COc1cccc2c1C(=O)c1c(O)c3c(c(O)c1C2=O)C[C@@](O)(C(C)=O)C[C@H]3O[C@H]1C[C@H](N)[C@H](O)[C@H](C)O1", "AC50": "2730 nM (active)"},
      {"compound": "CCCCc1oc2ccc(NS(C)(=O)=O)cc2c1C(=O)c1ccc(OCCCN(CCCC)CCCC)cc1", "AC50": "2430 nM (active)"},
      {"compound": "CCC1=C[C@@H]2CN(C1)Cc1c([nH]c3ccccc13)[C@@](C(=O)OC)(c1cc3c(cc1OC)N(C)[C@H]1[C@@](O)(C(=O)OC)[C@H](OC(C)=O)[C@]4(CC)C=CCN5CC[C@]31[C@@H]54)C2", "AC50": "86.3 nM (active)"},
      {"compound": "CN(C)CCOc1ccc(/C(=C(/CCCl)c2ccccc2)c2ccccc2)cc1", "AC50": "1090 nM (active)"},
      {"compound": "NCCCC(O)(P(=O)(O)O)P(=O)(O)O", "outcome": "inactive"},
      {"compound": "CN1CCN(CCCN2c3ccccc3Sc3ccc(C(F)(F)F)cc32)CC1", "AC50": "2730 nM (active)"},
      {"compound": "COC(=O)Nc1nc2ccc(C(=O)c3cccs3)cc2[nH]1", "AC50": "544 nM (active)"},
      {"compound": "CCN(CC)CCNC(=O)c1c(C)[nH]c(/C=C2\\C(=O)Nc3ccc(F)cc32)c1C", "AC50": "1530 nM (active)"}
    ]}
  ]
}
